Measured values taken from PubChem BioAssay (NCATS).
Results filed as inconclusive are left out. A call without a number means that no potency is given here. Values without a mark were called inactive. The source made the active and inactive calls. The call rests on the fitted dose curve; in most records, active means well fitted inhibition curve with a large enough effect; inconclusive means small, poorly fitted or top-dose-only effect; inactive means no such curve, though single readings can be large or run the other way.

Assay: Primary qHTS for inhibitors of nuclear receptor binding SET domain protein 2 (NSD2) in an RCH-ACV wild type WT cells (2C) (AID 1645877); further: nearly all actives have a fitted effect of over 70% in size
Conditions: RCH-ACV (leukaemia line) NSD2 WT (2C) viability, CellTiter-Glo, 72 h; series mostly up to 44.9 µM

SMILES	Potency	outcome	activity change, negative = cell killing
CC1(C)CCC[C@@]2(C)[C@H]1[C@H](O)C=C1COC(=O)[C@@]12O	inactive	–	–
CC1(C)C[C@H]2C3=CCC4[C@@]5(C)CC[C@H](O[C@H]6O[C@H](C(=O)O)[C@@H](O)[C@H](O)[C@H]6O[C@H]6O[C@H](CO)[C@@H](O)[C@H](O)[C@H]6O[C@@H]6O[C@H](CO)[C@@H](O)[C@H](O)[C@H]6O)[C@](C)(CO)C5CC[C@@]4(C)[C@]3(C)CC[C@@]2(C)[C@H](O[C@@H]2OC[C@H](O)[C@H](OC3O[C@H](CO)[C@@H](O)[C@H](O)[C@H]3O)[C@H]2O)[C@@H]1O (stereo not given in full)	–	inactive [at 9.23 µM]	–
Cc1c(CN(C)C(=O)/C=C/c2cnc3c(c2)CCC(=O)N3)oc2ccccc12	inactive	–	–
CC(=O)OC[C@@]12[C@@H](OC(C)=O)C[C@@H](C)[C@](C)([C@@H]3C[C@H]4C=CO[C@H]4O3)[C@H]1CCC[C@]21CO1	inactive	–	–
CC(C(=O)O)C1CCC2(C)C3C(=O)C=C4C(CCC(=O)C4(C)C)C3(C)CCC12C (stereo not given)	inactive	–	–
CC12CCC3C(C)(C)C(O)CCC3(C)C1Cc1c(oc(C(=O)O)cc1=O)O2 (stereo not given)	inactive	–	–
COC(=O)C1=CO[C@@H](O[C@@H]2O[C@H](CO)[C@@H](O)[C@H](O)[C@H]2O)[C@@H]2[C@@](C)(O)[C@@H](O)C[C@]12O	inactive	–	–
COC(=O)[C@]12C(=O)C(C)=C(O)[C@@]1(C)C(C)=CC1[C@@]34CC[C@@H](OC(C)=O)C(C)(C)C3[C@H](C[C@]12C)OC4=O (stereo not given in full)	inactive	–	–
O=C(NN1CCCCC1)c1nn(-c2ccc(Cl)cc2Cl)c(-c2ccc(C#Cc3ccc(C(F)(F)F)cc3)s2)c1CNS(=O)(=O)N1CCCC1	inactive	–	–
COC(=O)C12C(=O)C(C)=C(O)C1(C)C(C)=CC1C34CCC(OC3=O)C(C)(C)C4CCC12C (stereo not given)	inactive	–	–
CC1(C)CC2C(C1)C1(C)CCC13OC3(CO)C2O (stereo not given)	inactive	–	–
C/C=C1\[C@H](O[C@@H]2O[C@H](CO)[C@@H](O)[C@H](O)[C@H]2O)OC=C(C(=O)OC)[C@H]1CC(=O)OC	inactive	–	–
CC(C)c1cc2c(c(O)c1O[C@@H]1O[C@H](CO)[C@@H](O)[C@H](O)[C@H]1O)CC1(O)CCC(O)C(C)(C)C1CC2 (stereo not given in full)	inactive	–	–
CC1(CO)CC2C(O)C(=O)C3(CO)CC3(C)C2C1 (stereo not given)	inactive	–	–
CC(=O)OC[C@]12[C@H](OC(C)=O)C(=O)[C@@H]3[C@@H](OC(C)=O)[C@@]14O[C@@]3(C)COC(=O)c1cccnc1[C@@H](C)[C@H](C)C(=O)O[C@@H]([C@H](OC(C)=O)[C@@H]2OC(C)=O)[C@]4(C)O	inactive	–	–
O=C(O[C@H]1[C@@H]2C=CO[C@@H](O[C@@H]3O[C@H](CO)[C@@H](O)[C@H](O)[C@H]3O)[C@@H]2[C@@]2(CO)O[C@@H]12)c1ccc(O)cc1	inactive	–	–
O=C1Nc2ccc(O)cc2O[C@H]1O[C@@H]1O[C@H](CO)[C@@H](O)[C@H](O)[C@H]1O	inactive	–	–
COc1cc2c(cc1O)C1(OC)Cc3ccc4c(c3C1N(C)CC2)OCO4 (stereo not given)	inactive	–	–
C=C(C(=O)O)C1CCC(C)C2CCC(=O)OC2(C)C1 (stereo not given)	inactive	–	–
C[C@@H]1C(=O)O[C@H]2[C@H]1CC[C@@]1(C)C(=O)C=C[C@](C)(O)[C@H]21	inactive	–	–

SMILES	Potency	outcome	activity change, negative = cell killing
C[C@@H]1O[C@@H](O[C@H]2[C@H](O)[C@@H](O)[C@H](OC[C@H]3O[C@@H](OC(=O)[C@]45CCC(C)(C)C[C@H]4C4=CCC6[C@@]7(C)C[C@H](O)[C@H](O[C@@H]8O[C@H](CO)[C@@H](O)[C@H](O)[C@H]8O)[C@@](C)(C(=O)O)C7CC[C@@]6(C)[C@]4(C)CC5)[C@H](O[C@@H]4O[C@H](CO)[C@@H](O)[C@H](O)[C@H]4O)[C@@H](O)[C@@H]3O)O[C@@H]2CO)[C@H](O)[C@H](O)[C@H]1O (stereo not given in full)	–	–	-0.13% [at 9.23 µM]
CC1C/C=C/C=C\CCCCC(O)C/C=C/C(=O)O1 (stereo not given)	inactive	–	–
CO[C@@]12CC3[C@@H]([C@@H](O)[C@@H](OC(C)=O)C4[C@](C)(COC(C)=O)CCC[C@]34C)[C@@H](C)C1=CC(=O)O2 (stereo not given in full)	inactive	–	–
C=C1C[C@@]23CC[C@@H]4[C@](C)(C(=O)O)CCC[C@@]4(C)C2=CC[C@H]1C3	inactive	–	–
CC(C)=CCCC1(C)Oc2cc3c(c4c2C2C(O4)C(C)(O)CCC21)CN(C(CCC(=O)O)C(=O)O)C3=O (stereo not given)	inactive	–	–
COc1cc(C2Oc3c(O)cc(CCCO)cc3C2CO)ccc1O[C@H]1O[C@H](C)[C@@H](O)[C@H](O)[C@@H]1O (stereo not given in full)	inactive	–	–
CC1=CCC2C(C)(CO)CCCC2(CO)C1CO (stereo not given)	inactive	–	–
CC(/C=C/C1(O)C(C)CC(O)CC1(C)C)OC1OC(CO)C(O)C(O)C1O (stereo not given)	inactive	–	–
CC1(C)CC2C3=CCC4C5(C)CCC(OC6OC(CO)C(O)C(OC7OC(CO)C(O)C(OC8OC(CO)C(O)C(OC9OC(COC%10OC(CO)C(O)C(O)C%10O)C(O)C(O)C9O)C8O)C7O)C6O)C(C)(C)C5CCC4(C)C3(C)CCC2(C(=O)O)CC1O (stereo not given)	–	–	4.6% [at 9.23 µM]
CC1OC(OC2C(C)OC(OC3C(OC(=O)/C=C/c4ccc(O)cc4)C(CO)OC(OC4(COC(=O)/C=C/c5ccc(O)cc5)OC(CO)C(O)C4O)C3OC3OCC(O)(CO)C3O)C(O)C2O)C(O)C(O)C1O (stereo not given)	–	–	-11.9% [at 9.23 µM]
CN1CC[C@@H](NC(=O)Nc2ccc(C#N)cc2)C[C@@H]1c1nc2ccccc2[nH]1	inactive	–	–
c1ccc(Cc2ncc3c(n2)CCNCC3)cc1	inactive	–	–
COC(=O)CC1(O)C(=O)Nc2ccccc21 (stereo not given)	inactive	–	–
CC1CCC2C(C)(C)C(O)CCC2(C)C12Cc1c(O)cc3c(c1O2)C(N)=NC3 (stereo not given)	inactive	–	–
O=C(/C=C/c1ccccc1)OCC1=CC[C@@H]2C(C(=O)O)=CO[C@@H](O[C@@H]3O[C@H](CO)[C@@H](O)[C@H](O)[C@H]3O)[C@H]12	inactive	–	–
C[C@@H]1O[C@@H](O[C@H]2[C@H](O[C@H]3CC[C@@]4(C)C(CC[C@]5(C)C4CC=C4C6CC(C)(C)CC[C@]6(C(=O)O[C@@H]6O[C@H](CO[C@@H]7O[C@H](CO)[C@@H](O[C@@H]8O[C@@H](C)[C@H](O)[C@@H](O)[C@H]8O)[C@H](O)[C@H]7O)[C@@H](O)[C@H](O)[C@H]6O)CC[C@]45C)[C@]3(C)CO)OC[C@H](O)[C@@H]2O)[C@H](O)[C@H](O)[C@H]1O (stereo not given in full)	–	–	-6.93% [at 9.23 µM]
CC1CCC2C(C)(C)C(O)CCC2(C)C12Cc1c(O)cc3c(c1O2)CN=C3N (stereo not given)	inactive	–	–
CC1(CO)CC[C@]2(C(=O)O[C@@H]3O[C@H](CO)[C@@H](O)[C@H](O)[C@H]3O)CC[C@]3(C)C(=CCC4[C@@]5(C)CC[C@H](O[C@@H]6O[C@H](C(=O)O)[C@@H](O)[C@H](O)[C@H]6O)C(C)(C)C5CC[C@]43C)C2C1 (stereo not given in full)	–	inactive [at 9.23 µM]	–
CC1=C2C=C(CO)C(CO)CCC2(C)CCC1=O (stereo not given)	inactive	–	–
CC(/C=C/[C@]1(O)[C@@]2(C)CO[C@@]1(C)C[C@@H](O)C2)=C\C(=O)O[C@@H]1O[C@H](CO)[C@@H](O)[C@H](O)[C@H]1O	inactive	–	–
